Test results: PubChem BioAssay (Tox21)
“And” between values parts separate entries of the source, which are not always exact repeats. Identical values can stand only once. Inconclusive results are not listed. Entries that show only a call come without a potency. Some compounds were tested as several samples or in several runs, with calls that do not always agree. The source made the active and inactive calls. Calls follow the shape of the dose curve; as a rule, active = well fitted curve in the direction sought with a large enough effect in the repeat runs; inconclusive = weak or mixed curves; inactive = no such curve, though single readings can be large; an effect the other way counts as inactive or inconclusive.

Assays:
[1] = Human pregnane X receptor (PXR) small molecule agonists, qHTS cell viability counter screen (AID 1346977); also: nearly all actives have a fitted effect of over 50% in size; also: potency is read from the fitted curve at half-maximal effect
In short: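 After a 5hr pre-incubation, PXR-Luc HepG2 cells received compounds plus positive control in DMSO and were kept 24hr at 37C. Cell viability was quantified by fluorescence from CellTiter-Fluor added for the final hour.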

[2] = Caspase-3/7 induction in HepG2 cells by small molecules, qHTS assay (AID 1346978); also: nearly all actives have a fitted effect of over 15% in size; also: potency is read from the fitted curve at half-maximal effect
In short: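 Caspase-3/7 induction was measured by Caspase-Glo 3/7 luminescence (30 min, room temperature) after a 17 hr compound exposure of wild-type HepG2 cells seeded at 2,000 per well and pre-incubated 5 hr.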

[3] = Caspase-3/7 induction in CHO-K1 cells by small molecules, qHTS assay (AID 1346980); also: nearly all actives have a fitted effect of over 15% in size; also: potency is read from the fitted curve at half-maximal effect
In short: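 Luminescent Caspase-Glo 3/7 read (30min, room temperature) quantified apoptosis induction. Cells were wild-type CHO-K1, treated with compound for 17hr at 37 C and 5% CO2.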

[4] = Caspase-3/7 induction in HepG2 cells by small molecules, qHTS cell viability counter screen (AID 1346981); also: nearly all actives have a fitted effect of over 30% in size; also: potency is read from the fitted curve at half-maximal effect
In short: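 In this quantitative HTS counter screen, compounds delivered in DMSO were left on unmodified HepG2 cells for 16 hr at 37 C. Viability was then determined fluorometrically with CellTiter-Fluor, in parallel with caspase-3/7 induction in the same wells.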

[5] = target: Nuclear receptor subfamily 1 group I member 2 (Homo sapiens) (UniProt O75469); assay: Human pregnane X receptor (PXR) small molecule agonists, qHTS assay (AID 1346982); also: nearly all actives have a fitted effect of over 35% in size; also: potency is read from the fitted curve at half-maximal effect
Nuclear receptor subfamily 1 group I member 2 (Homo sapiens), sequence (O75469 whole entry, looked up): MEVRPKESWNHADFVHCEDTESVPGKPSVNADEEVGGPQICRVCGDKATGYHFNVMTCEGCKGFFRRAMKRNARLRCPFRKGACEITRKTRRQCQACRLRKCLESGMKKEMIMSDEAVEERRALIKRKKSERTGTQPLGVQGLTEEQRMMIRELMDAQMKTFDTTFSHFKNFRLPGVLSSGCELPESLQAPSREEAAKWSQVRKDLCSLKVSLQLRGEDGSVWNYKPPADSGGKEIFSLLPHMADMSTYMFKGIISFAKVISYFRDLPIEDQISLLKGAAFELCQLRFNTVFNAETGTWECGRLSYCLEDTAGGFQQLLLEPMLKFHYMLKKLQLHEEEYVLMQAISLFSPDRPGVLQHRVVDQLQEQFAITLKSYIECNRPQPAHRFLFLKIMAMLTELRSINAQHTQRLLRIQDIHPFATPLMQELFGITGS
In short: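 Reporter HepG2 cells expressing PXR-Luc are cultured in charcoal-stripped FBS (5%), treated with compounds for 24 hr at 37 C, and assayed by ONE-Glo luminescence after 30 min at room temperature.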

[6] = target: Nuclear receptor subfamily 1 group I member 2 (Homo sapiens) (UniProt O75469); assay: CYP3A4 induction through human pregnane X receptor (PXR) by small molecules, qHTS assay (AID 1346984); also: nearly all actives have a fitted effect of over 40% in size
In short: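 Induction measured in HepG2-based DPX-2 cells co-expressing human PXR and a CYP3A4 promoter-driven luciferase. After a 24-hour compound exposure, cells received CYP3A4 luciferin substrate at 3uM final for 3 hours, and light output was then recorded.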

[7] = target: Cytochrome P450 2D6 (Homo sapiens) (UniProt P10635); assay: Cytochrome P450 Family 2 Subfamily D Member 6 (CYP2D6) small molecule antagonists: luciferase reporter qHTS assay (AID 1671196); also: nearly all actives have a fitted effect of over 50% in size; also: potency is read from the fitted curve at half-maximal effect
Cytochrome P450 2D6 (Homo sapiens), sequence (P10635 whole entry, looked up): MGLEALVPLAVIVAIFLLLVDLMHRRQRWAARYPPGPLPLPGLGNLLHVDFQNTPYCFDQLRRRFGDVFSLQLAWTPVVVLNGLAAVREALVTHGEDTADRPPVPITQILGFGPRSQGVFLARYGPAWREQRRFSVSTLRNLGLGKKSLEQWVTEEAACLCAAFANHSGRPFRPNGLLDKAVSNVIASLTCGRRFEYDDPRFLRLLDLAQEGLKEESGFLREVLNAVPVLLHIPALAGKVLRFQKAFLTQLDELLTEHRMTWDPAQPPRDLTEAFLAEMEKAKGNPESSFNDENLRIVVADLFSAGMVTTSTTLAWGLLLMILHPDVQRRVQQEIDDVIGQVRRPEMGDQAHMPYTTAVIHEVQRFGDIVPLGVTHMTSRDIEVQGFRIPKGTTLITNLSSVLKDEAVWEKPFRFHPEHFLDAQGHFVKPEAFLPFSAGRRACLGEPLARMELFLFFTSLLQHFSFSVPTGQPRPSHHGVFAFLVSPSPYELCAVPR
In short: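 Test chemicals meet CYP2D6 plus proluciferin substrate (10 min, RT); NADPH regenerating solution then drives turnover for 1 h. Detection reagent halts the reaction; luminescence measured after 20 min.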

[8] = target: Cytochrome P450 2C19 (Homo sapiens) (UniProt P33261); assay: Cytochrome P450 Family 2 Subfamily C Member 19 (CYP2C19) small molecule antagonists: luciferase reporter qHTS assay (AID 1671197); also: nearly all actives have a fitted effect of over 65% in size; also: potency is read from the fitted curve at half-maximal effect
Cytochrome P450 2C19 (Homo sapiens), sequence (P33261 whole entry, looked up): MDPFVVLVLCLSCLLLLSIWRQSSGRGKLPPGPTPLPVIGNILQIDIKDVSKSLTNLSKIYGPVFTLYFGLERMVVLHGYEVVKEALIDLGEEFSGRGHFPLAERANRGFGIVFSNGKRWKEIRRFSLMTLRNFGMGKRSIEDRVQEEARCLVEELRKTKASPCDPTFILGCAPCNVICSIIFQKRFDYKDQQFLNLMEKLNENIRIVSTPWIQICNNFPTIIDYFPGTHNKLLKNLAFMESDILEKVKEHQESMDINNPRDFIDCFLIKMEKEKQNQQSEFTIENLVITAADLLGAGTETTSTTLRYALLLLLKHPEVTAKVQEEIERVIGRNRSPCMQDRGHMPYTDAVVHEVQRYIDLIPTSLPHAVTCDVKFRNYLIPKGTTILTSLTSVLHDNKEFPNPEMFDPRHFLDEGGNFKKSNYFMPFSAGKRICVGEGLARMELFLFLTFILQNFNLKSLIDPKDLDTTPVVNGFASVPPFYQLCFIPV
In short: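 P450-Glo CYP2C19 system: enzyme-substrate mix with compound 10 min at room temperature, then NADPH regeneration solution, 1 h at 37C. Proluciferin-to-luciferin conversion detected by luminescence after 20 min with detection reagent; ketoconazole as positive control.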

[9] = target: Cytochrome P450 2C9 (Homo sapiens) (UniProt P11712); assay: Cytochrome P450 Family 2 Subfamily C Member 9 (CYP2C9) small molecule antagonists: luciferase reporter qHTS assay (AID 1671198); also: nearly all actives have a fitted effect of over 50% in size; also: potency is read from the fitted curve at half-maximal effect
Cytochrome P450 2C9 (Homo sapiens), sequence (P11712 whole entry, looked up): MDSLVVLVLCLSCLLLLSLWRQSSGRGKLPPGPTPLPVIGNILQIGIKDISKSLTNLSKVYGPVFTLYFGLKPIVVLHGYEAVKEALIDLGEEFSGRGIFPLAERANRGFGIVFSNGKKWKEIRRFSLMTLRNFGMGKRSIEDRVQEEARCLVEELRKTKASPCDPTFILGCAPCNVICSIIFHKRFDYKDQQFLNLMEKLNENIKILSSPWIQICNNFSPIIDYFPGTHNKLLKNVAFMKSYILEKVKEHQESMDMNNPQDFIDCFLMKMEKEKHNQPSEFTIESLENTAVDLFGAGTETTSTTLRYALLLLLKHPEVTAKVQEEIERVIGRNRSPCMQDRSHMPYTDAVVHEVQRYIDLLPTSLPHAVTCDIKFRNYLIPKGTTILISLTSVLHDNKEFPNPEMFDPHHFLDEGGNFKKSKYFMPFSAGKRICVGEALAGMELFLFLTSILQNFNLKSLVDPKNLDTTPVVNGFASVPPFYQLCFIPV
In short: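 Enzyme-substrate mix preincubated with compound 10 min at room temperature; reaction started with NADPH regeneration solution, 1 h 37C. Luminescent luciferin product read after 20 min detection reagent.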

[10] = target: Cytochrome P450 1A2 (Homo sapiens) (UniProt P05177); assay: Cytochrome P450 Family 1 Subfamily A Member 2 (CYP1A2) small molecule antagonists: luciferase reporter qHTS assay (AID 1671199); also: nearly all actives have a fitted effect of over 50% in size; also: potency is read from the fitted curve at half-maximal effect
Cytochrome P450 1A2 (Homo sapiens), sequence (P05177 whole entry, looked up): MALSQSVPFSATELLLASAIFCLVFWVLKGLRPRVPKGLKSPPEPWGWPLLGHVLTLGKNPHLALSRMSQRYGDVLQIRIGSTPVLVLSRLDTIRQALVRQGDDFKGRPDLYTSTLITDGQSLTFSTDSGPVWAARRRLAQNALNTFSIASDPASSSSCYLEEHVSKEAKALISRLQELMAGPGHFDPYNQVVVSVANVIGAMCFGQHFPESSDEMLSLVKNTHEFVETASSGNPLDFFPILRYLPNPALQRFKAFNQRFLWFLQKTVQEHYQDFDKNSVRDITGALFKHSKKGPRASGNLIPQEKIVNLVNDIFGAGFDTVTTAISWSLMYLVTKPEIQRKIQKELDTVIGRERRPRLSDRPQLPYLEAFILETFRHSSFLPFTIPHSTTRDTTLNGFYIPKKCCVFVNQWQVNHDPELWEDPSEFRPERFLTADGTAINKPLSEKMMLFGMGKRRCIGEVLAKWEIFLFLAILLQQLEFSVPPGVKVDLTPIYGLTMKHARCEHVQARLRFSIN
In short: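 Steps: enzyme-substrate mix dispensed; test compounds and furafylline control pinned in; 10 min room temperature; NADPH regeneration solution added, 1 h; reaction stopped with luciferin detection reagent; luminescence read after 20 min.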

[11] = Caspase-3/7 induction in CHO-K1 cells by small molecules, qHTS cell viability counter screen (AID 1346979); also: nearly all actives have a fitted effect of over 35% in size; also: potency is read from the fitted curve at half-maximal effect
In short: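 Multiplexed with Caspase-Glo 3/7 in CHO-K1 cells, this counter screen added CellTiter-Fluor after 16hr of compound exposure and recorded fluorescence 1hr later.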

[12] = target: Voltage-gated inwardly rectifying potassium channel KCNH2 (Homo sapiens) (UniProt Q12809); assay: Human Ether-a-go-go-Related Gene (hERG) channel small molecule antagonists: fluorescence cell-based qHTS assay (AID 1671200); also: nearly all actives have a fitted effect of over 50% in size; also: potency is read from the fitted curve at half-maximal effect
Voltage-gated inwardly rectifying potassium channel KCNH2 (Homo sapiens), sequence (Q12809 whole entry, looked up): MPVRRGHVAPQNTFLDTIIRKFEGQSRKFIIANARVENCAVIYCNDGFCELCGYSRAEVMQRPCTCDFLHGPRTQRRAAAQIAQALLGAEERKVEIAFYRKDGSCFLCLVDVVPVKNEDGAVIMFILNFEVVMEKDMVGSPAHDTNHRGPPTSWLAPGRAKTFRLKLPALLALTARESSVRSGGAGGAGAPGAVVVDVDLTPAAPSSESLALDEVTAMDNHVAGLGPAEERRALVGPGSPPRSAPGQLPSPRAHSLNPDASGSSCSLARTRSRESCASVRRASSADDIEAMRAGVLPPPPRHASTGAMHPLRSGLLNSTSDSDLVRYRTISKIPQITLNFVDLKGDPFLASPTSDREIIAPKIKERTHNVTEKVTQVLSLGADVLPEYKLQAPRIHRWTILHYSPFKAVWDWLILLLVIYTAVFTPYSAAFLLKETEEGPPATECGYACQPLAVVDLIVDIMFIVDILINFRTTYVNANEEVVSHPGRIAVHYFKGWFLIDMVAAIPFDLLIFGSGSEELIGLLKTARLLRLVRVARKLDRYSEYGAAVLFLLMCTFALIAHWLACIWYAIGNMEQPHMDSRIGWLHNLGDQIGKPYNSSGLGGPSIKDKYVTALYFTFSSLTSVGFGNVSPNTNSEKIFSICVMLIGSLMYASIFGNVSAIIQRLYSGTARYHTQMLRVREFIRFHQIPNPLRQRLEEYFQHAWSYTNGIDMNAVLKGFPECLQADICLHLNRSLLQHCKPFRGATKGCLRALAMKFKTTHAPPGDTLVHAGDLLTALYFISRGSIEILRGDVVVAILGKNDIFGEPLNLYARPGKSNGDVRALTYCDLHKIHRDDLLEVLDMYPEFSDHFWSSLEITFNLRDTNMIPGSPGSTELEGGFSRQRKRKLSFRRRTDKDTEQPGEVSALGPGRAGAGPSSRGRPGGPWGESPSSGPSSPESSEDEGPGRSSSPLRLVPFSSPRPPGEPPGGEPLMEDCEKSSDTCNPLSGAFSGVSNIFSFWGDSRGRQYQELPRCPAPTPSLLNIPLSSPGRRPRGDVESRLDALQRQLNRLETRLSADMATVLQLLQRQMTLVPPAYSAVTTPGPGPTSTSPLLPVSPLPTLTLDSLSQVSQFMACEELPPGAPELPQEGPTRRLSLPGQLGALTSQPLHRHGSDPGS
In short: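 Cell line hERG-U2OS; dye FluxOR II, 1 h RT dark; Tl+ stimulus; ex 480/em 540 nm, read each second for 2 min.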

[13] = target: Cytochrome P450 3A4 (Homo sapiens) (UniProt P08684); assay: Cytochrome P450 Family 3 Subfamily A Member 4 (CYP3A4) small molecule antagonists: luciferase reporter qHTS assay (AID 1671201); also: nearly all actives have a fitted effect of over 50% in size; also: potency is read from the fitted curve at half-maximal effect
Cytochrome P450 3A4 (Homo sapiens), sequence (P08684 whole entry, looked up): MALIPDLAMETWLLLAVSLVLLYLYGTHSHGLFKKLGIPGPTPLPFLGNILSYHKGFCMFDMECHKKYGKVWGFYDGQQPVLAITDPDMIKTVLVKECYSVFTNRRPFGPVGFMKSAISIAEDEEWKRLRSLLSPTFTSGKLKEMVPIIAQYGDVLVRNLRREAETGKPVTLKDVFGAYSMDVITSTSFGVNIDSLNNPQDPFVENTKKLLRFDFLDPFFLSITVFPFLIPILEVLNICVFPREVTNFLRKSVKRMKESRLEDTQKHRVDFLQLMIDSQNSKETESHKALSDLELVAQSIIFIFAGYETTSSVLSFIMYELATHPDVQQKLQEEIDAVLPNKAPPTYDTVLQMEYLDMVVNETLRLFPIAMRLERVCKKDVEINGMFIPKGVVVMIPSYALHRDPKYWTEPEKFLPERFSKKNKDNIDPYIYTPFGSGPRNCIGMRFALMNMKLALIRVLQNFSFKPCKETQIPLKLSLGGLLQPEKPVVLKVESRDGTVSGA
In short: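 Room-temperature assay throughout: 10 min compound–enzyme/substrate preincubation, 1 h reaction after NADPH regeneration solution, 20 min detection. Luciferin formed from proluciferin substrate is quantified by luminescence.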

[14] = target: Nuclear receptor subfamily 1 group I member 2 (Homo sapiens) (UniProt O75469); assay: Human pregnane X receptor (PXR) activation by small molecules, qHTS assay (AID 1346985); also: nearly all actives have a fitted effect of over 40% in size
In short: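 DPX-2 cells (HepG2 co-transfected with a PXR response element and a CYP3A4-promoter luciferase construct) were seeded at 2,000 per well, rested 5 hr at 37C, then exposed to DMSO-dissolved compounds for 24 hr. Activation was read as luciferase luminescence.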

[15] = target: Nuclear receptor subfamily 1 group I member 2 (Rattus norvegicus) (UniProt Q9R1A7); assay: Rat pregnane X receptor (rPXR) activation by small molecules, qHTS assay (AID 1346983); settings: rPXR luciferase reporter cells, One-Glo luminescence, 24 h; max activation: stronger effect = higher value; also: nearly all actives have a fitted effect of over 20% in size
Nuclear receptor subfamily 1 group I member 2 (Rattus norvegicus), sequence (Q9R1A7 whole entry, looked up): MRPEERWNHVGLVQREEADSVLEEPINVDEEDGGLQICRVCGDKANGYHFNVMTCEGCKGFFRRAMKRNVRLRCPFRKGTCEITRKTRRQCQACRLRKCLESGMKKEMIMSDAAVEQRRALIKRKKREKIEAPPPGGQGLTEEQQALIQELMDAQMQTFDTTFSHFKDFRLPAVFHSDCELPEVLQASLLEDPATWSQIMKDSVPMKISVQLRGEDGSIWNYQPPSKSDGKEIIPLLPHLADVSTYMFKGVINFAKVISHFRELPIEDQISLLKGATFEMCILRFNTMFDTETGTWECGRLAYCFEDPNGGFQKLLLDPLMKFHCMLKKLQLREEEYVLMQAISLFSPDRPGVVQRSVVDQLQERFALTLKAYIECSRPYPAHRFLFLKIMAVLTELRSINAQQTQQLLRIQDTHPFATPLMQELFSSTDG
In short: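 Luminescent readout (One-Glo luciferase, 30 min room temperature) followed 24 hr compound treatment at 37 C of rPXR cells plated 2,000 per well and preincubated 5hr; qHTS format with compounds delivered in DMSO.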

Structure (SMILES)	Potency [1]	Potency [2]	Potency [3]	Potency [4]	Potency [5]	Potency [6]	Potency [7]	Potency [8]	Potency [9]	Potency [10]	Potency [11]	Potency [12]	Potency [13]	Potency [14]	max activation [15]
CC[C@H](c1ccc(O)cc1)[C@@H](CC)c1ccc(O)cc1	inactive	inactive	inactive	inactive	61.1 µM (active)	inactive	inactive	79.6 µM (active) and inactive	39.9 µM (active) and 30.9 µM (active)	inactive					
Clc1ccc2cc3ccccc3cc2c1	inactive	inactive	inactive				inactive	79.6 µM (active)		1.59 µM (active)	inactive	inactive	inactive		
O=c1[nH]cnc2nc[nH]c12	inactive	inactive	inactive	inactive	inactive	inactive	inactive	inactive	inactive			inactive	inactive	inactive	
OC1(c2ccc(Cl)c(C(F)(F)F)c2)CCN(CCCC(c2ccc(F)cc2)c2ccc(F)cc2)CC1	10.6 µM (active)	13.3 µM (active)		18.8 µM (active)	inactive		4.9 µM (active)	15.5 µM (active)	8.71 µM (active)		13.3 µM (active)	0.239 µM (active)	inactive		
Cc1cccc(CN2CCN(C(c3ccccc3)c3ccc(Cl)cc3)CC2)c1 (stereo not given)	inactive	inactive	inactive	inactive	inactive	inactive	3.09 µM (active)	8.71 µM (active)	13.8 µM (active)	inactive		2.39 µM (active)		inactive	
COC(=O)C1=C(C)NC(C)=C(C(=O)OCCc2ccc(N3CCN(C(c4ccccc4)c4ccccc4)CC3)cc2)C1c1cccc([N+](=O)[O-])c1 (stereo not given)	inactive	inactive	inactive	inactive	inactive		inactive	7.76 µM (active)	0.436 µM (active)	14.4 µM (active)		inactive			
NNc1nc(-c2ccccc2)cs1	inactive	inactive	inactive		31.5 µM (active)			9.19 µM (active)		0.651 µM (active)	62.9 µM (active)	inactive	5.8 µM (active)		
Clc1ccc(C(Cn2ccnc2)OCc2ccc(Sc3ccccc3)cc2)c(Cl)c1 (stereo not given)	inactive	inactive	inactive	inactive	26.6 µM (active)		0.389 µM (active)	2.75 µM (active)		15.5 µM (active)		9.52 µM (active)			
O=C(c1ccc(O)cc1O)c1ccc(O)cc1O	inactive	inactive	inactive	inactive	61.2 µM (active) and 43.3 µM (active)		7.98 µM (active) and 11.2 µM (active)	28.3 µM (active) and 22.4 µM (active)	inactive	12.6 µM (active) and 11.2 µM (active)			5.03 µM (active) and 8.94 µM (active)		
Nc1cc(C(F)(F)F)ccc1S	inactive	inactive		inactive	13.3 µM (active)			2.19 µM (active)	2.19 µM (active)	12.3 µM (active)	26.6 µM (active)	inactive			
CC(C)(C)NC(=O)[C@@H]1C[C@@H]2CCCC[C@@H]2CN1C[C@@H](O)[C@H](Cc1ccccc1)NC(=O)[C@H](CC(N)=O)NC(=O)c1ccc2ccccc2n1	19.6 µM (active)	69.5 µM (active)	61.9 µM (active)	27.7 µM (active)	24.7 µM (active)	inactive			40.4 µM (active)			22.2 µM (active)			7.59% (inactive)
CCCCCCCC/C=C/CCCCCCCC1=NCCN1CCO	68.6 µM (active)	43.3 µM (active)		54.5 µM (active)			5.03 µM (active)		25.2 µM (active)		54.5 µM (active)		31.7 µM (active)		
Oc1ccc2cc(SSc3ccc4cc(O)ccc4c3)ccc2c1	inactive	inactive	inactive		17.2 µM (active) and 15.4 µM (active)			35.6 µM (active)	71.1 µM (active) and 39.9 µM (active)	63.4 µM (active) and 63.3 µM (active)	48.6 µM (active) and 54.5 µM (active)	inactive	14.2 µM (active) and 31.7 µM (active)		
CCCCN1CCCC[C@H]1C(=O)Nc1c(C)cccc1C	inactive	inactive	inactive				0.617 µM (active)	inactive	inactive	17.4 µM (active)	inactive	inactive			
